To fix the notation:
B1: GBRAPL2_151_7321 (protein)
chain: SELEKLKKEAEKLLEELEKLVKELEKKKPEKSTEVETLLGGAEADLILAEEAEDPEEKRRFLLEAAELLADAFKLIAKVLGSEKAKKLAKEAEELAKKLA
B2: GBRAPL2_151_7309 (protein)
chain: KLKEEVIEALERAAEAVEKAAEKLSPEQELERTELELIAGGMEAYAALVEETEDEEKIKEITRRAAEMVRDAAEIAKELGLEEEAKELEEIAKELEELAA
B3: GBRAPL2_151_7306 (protein)
chain: SKKEKAIELLKEAAKTAEEAVKKLSEEQELEKTELELIAGGLEALAILVEETDDEEKIKKLVKEAAELVEDAAKLAEELGLEEEAKKLKELAKELKKLAE
B4: GBRAPL2_151_7318 (protein)
chain: EELEELLKRLKKLAEKLAKLAEELAKEDPEHATEVETLVGGVEADIILAEEEEDEEEKRRHLLRAAELAADAAKLIAEVLKKEEAKKLAEEAKELAEKLK
B5: GBRAPL2_151_7317 (protein)
chain: SELEKLLKELKALAEELWKLAEELAKKDPSVATEVETLVGGVEADIILAEEEEDPEEKRKHLLEAAKLAKDAAELIAEVLKSEKAKKLAEKAKKLAEKLK
B6: GBRAPL2_151_7307 (protein)
chain: SRKEEAIRLLEEAARTAEEAVEALPESKELEKTELELLAGGLDALAILVEEEDDEEKVRELVKEGAELTEDAARLARELGLEEQARRLEELSRRLKELAE
B7: GBRAPL2_175_7332 (protein)
chain: SAREELVKRLAELALRLAEKADDETEDLLLAAAALLEEGGEENLKRAAELIKEAAKEIKDDERLKKAAAELAEAAELLIAGEDVEKAEEELRKAEELLEK
B8: GBRAPL2_175_7331 (protein)
chain: SATEEALKRIAELLERLAERLDGEASDLLLAAAALVEQQGVAAAARAAELVKEAAKLVADDPRLRAALEELAAALKLLAAGAAVEEVQAEIDRAEALLEA
B9: GBRAPL2_175_7337 (protein)
chain: SLEDEVLEALIEALELLSEKADDEVSDLLDAAMALLETDGRAALPRVAELLKKASEEAKDNPELSALLEELAAAAKEFAEGGDLEEILKKAKEIIKKIKA
B10: GBRAPL2_151_7315 (protein)
chain: SWKEEALKALEEAAEAIEEAAKKLPPEHELERTELELLAGGMDAYKALIEETDDEEEIKRLLKEAAELVKEAAEIMKKLGFEEEAKKLEKIAKELEKLAK
B11: GBRAPL2_151_7312 (protein)
chain: SLKEKAVEKLKEAAELVEEAAKALPESQELERTELELIAGGMDADAILIEETEDEEEIKKIIKESAERVEDAAKIAKKLGLEELAKKLEEKAKELKKLAE
B12: GBRAPL2_151_7326 (protein)
chain: SELERLLEKLKELLEKLEKLVEEAAKKDPSHEIELETLVGGAEADLLLAEEAPNDEEKRRFLKEAAELIKDAAELIAKITGSEEAKKLAEEAREILKELE
B13: GBRAPL2_151_7314 (protein)
chain: SWKEEALKALEKGAKAIEEFAKSLPEEHELERTEAELLAGGMEAYRALIEETDDEEEIKRLLKEAAELVKDAAEIAKELGFEKEAKELEKIAKELEKLAK
B14: GBRAPL2_175_7336 (protein)
chain: SLKDEVLAALIEALELLAEKANDEVQDLLEAAMALLEVDGESALPQVAKLLEEAAKEAKDNPELQKLLKELAAAAKEAAEGGDLEEILARAQAIIKEIKA
B15: GBRAPL2_151_7323 (protein)
chain: SELEKLLKEAKKLLKKLEKLVKEAAKKDPKYETELETLVGGAEADLILAEEAKNDEEKREHLKRAAELIADAAELIAKITGSEEAKKLAEEAKELLKKLE
B16: GBRAPL2_175_7330 (protein)
chain: SALEELLKRLAELLEELAEKLDDEASDLLLAAAALIEQDGVAAAKRAAELVKEAAKKVKDNPKLQAALEELAAALELIAAGKAPEEVKAELEKAEALLKE
B17: GBRAPL2_175_7335 (protein)
chain: SKKEEAIKKLIEALELLAEKANDEVQDLLEAAAAVLELDGESGIEQAAKIVKQAAKDAKDNPELQKLLKELAKALKLLAEGGDIEEVIKKAEKIIKELKK
B18: GBRAPL2_151_7324 (protein)
chain: SELEKLLKELKKLLEELEKLVKEASEKYPEYSIELETLAGGAEADILLAEEAKNDEEKRKYLKRAAELIADAAKLIAEITGDERAKKLAEEAKKILKELE
B19: GBRAPL2_175_7338 (protein)
chain: AARAALLARIIELLDELAERADDEVADLLDAAAAVLEEEGEAGAERAARLVAEAAREAADDPRLRAALEAVAAALAALAAGAAPAEVQALLDEAEAILAE
B20: GBRAPL2_151_7313 (protein)
chain: GWKEEALKALKEAAEAIEKAAEALPPEHELERTELELLAGGMDAYRALVEETDDREEIKRLLKDAAELVKDAAEIMEKLGKEEAAKKLKKIAEKLKKLAE
B21: GBRAPL2_151_7311 (protein)
chain: DLKEKAVKALEEAAKALEELAEKLSEEQELEKTEIELLAGGMDAYAILVEETEDEEEIKRIVKDAAELVEDAAKIAKELGLEEDAKKLKEIAKKLKELAK
B22: GBRAPL2_151_7316 (protein)
chain: EWKEEALKALEEGAKAVEEFAKSLPESEELERTELELLAGGLDAYKALIEETDDEEEIRRLLKEAAELVEDAAEIAKKLGREEAAKKLEKIAKKLKELAE
B23: GBRAPL2_175_7334 (protein)
chain: SALDELLARLAALLDELSERADDETADLLDAAMALLELEGAAAAARVAELLREAAELAADNPRLRAALEELARAAALIAEGAAPEEVQAELDRAAALLAE
B24: GBRAPL2_151_7310 (protein)
chain: ELKEKVVKALKEAAKALEELAELLSPEHELEKTEIELIAGGMDAYAALVEETEDEEKIKEITKEAAELVEDAAKIAKELGLEEQAKKLEEIAKKLKELAA
B25: GBRAPL2_151_7308 (protein)
chain: SEKEKAIELLKKAAEAAEEAIKALSEDQELEKTEFELIAGGLEALAILIEEEDDEEKIKELVKRGAELVKDAAELAKKLGLEEQAKKLKEIAKELEKLSK
B26: GBRAPL2_175_7327 (protein)
chain: SEMEELIKRLVELLLRLAEKLDGLASDLLLAAAALLEEEGVDAAKRAAELVKEAAKEIKDNPKLKAAAEELARALKLIAEGAPPEEVKKELEKAEKLLEE
B27: GBRAPL2_175_7333 (protein)
chain: SARQELVKRIRDLLLKLAEKADDETQDLLLAAAALLEEGGEENLKRALELVKEAAKEEKNDATLQQAAAELAAALALLIEGKPVEEAQKEIDAAAKLLAK
B28: GBRAPL2_151_7325 (protein)
chain: SELDELLKKLKELLERLEKLVKEAAKEKPEYETTLETLVGGAEADLLLAEEAENDEEKRRHLKEAAELIRDAAEEIAKITGKEEAKKLAEEAKKLLKELE
B29: GBRAPL2_175_7329 (protein)
chain: SERDELIKRLAELLEKLAEEVDGEASDLLLAAAALLEEEGIEAAKRVAELLKEAAKEIEGNEKLKKAAEALAEAAKLLAEGAPAEEVQKKLEEAEKLLKE
B30: GBRAPL2_151_7319 (protein)
chain: GELEELEKKLKELIKKLEKLLEKLKKEKPEYETEVSTLLGGAEADLLLAEEAEDPEEKRRFLAEAAELAADAFKLIAEVLGSEEAKKLAEEAKKLLEKLK
B31: GBRAPL2_175_7339 (protein)
chain: AAYEKLLAEIIELLLEIAEKANDEVSDLLEAAAAVLETDGLAGAERAARLVKEAAEEAKDNPQLQEALKLIAEALKALAAGAAPEEVKKLLDKAKEVLKK
B32: GBRAPL2_151_7320 (protein)
chain: EELEELERRARELLEELEELVKELEEKKPEHSTEVETLVGGAEADLLLAEEAEDPEEKRRFLLEAAKLIRDAFELIAKILGSERAKELAEEAKELAKELE

Sequence of GABARAPL2, P60520 (P60520 whole entry, the tested form may be a part): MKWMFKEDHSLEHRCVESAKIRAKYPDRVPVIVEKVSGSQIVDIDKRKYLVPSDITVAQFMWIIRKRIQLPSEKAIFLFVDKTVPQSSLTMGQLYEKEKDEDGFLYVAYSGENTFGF

The experiment addresses GABARAPL2, P60520. Kind of experiment: median log2 fold change of GCK-ALFA target abundance (FLAG IP / Myc IP barcode read proportion) (log2 ratio); each designed protein is fused to an ALFA-tag nanobody in HEK293 cells to bring the named protein to FLAG-tagged glucokinase (GCK); Myc marks an untargeted standard; higher = target protein stabilised (more abundant). Conditions: target protein: 3xFLAG-MCP-GCK-ALFA reporter; HEK293 landing pad (RPLP). Summed up: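 The readout is target abundance, the per-binder median log2 ratio of FLAG to Myc barcode read proportions. It came from HEK293 landing-pad cells carrying a recombined ALFA-nanobody-fused binder library, induced with 2 μg mL^−1 doxycycline and transfected with a plasmid for a FLAG-tagged target and a Myc-tagged standard. After 48 h, lysates were immunoprecipitated with anti-FLAG and anti-Myc, and circular RNA barcodes were reverse transcribed, amplified and sequenced. Each barcode needed a proportion of at least 10^−7 in both replicates and each binder at least 3 barcodes per replicate, a pseudocount of 10^−6 was added, and the replicates were pooled.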
For the molecule B1, the “median log2 fold change” value was determined as 0.168.

As for B2, the “median log2 fold change” value turned out to be 0.0437. In the case of B3, the “median log2 fold change” value came out at 0.123. In the case of B4 it was 0.242. B5: the “median log2 fold change” value worked out at 0.0623. As to B6, the “median log2 fold change” value was -0.403. On to B7, for which the “median log2 fold change” value came to 0.136.

For the molecule B8, the “median log2 fold change” value stood at 0.0704.

For B9, the “median log2 fold change” value worked out at 0.0611.

With B10, the “median log2 fold change” value was -0.126. On to B11, for which the “median log2 fold change” value was 0.307. In the case of B12, the “median log2 fold change” value was 0.164.

Take B13: the “median log2 fold change” value worked out at 0.164.

Regarding B14, the “median log2 fold change” value came to 0.166. Take B15: the “median log2 fold change” value is 0.39. On to B16, for which the “median log2 fold change” value was 0.207. On to B17, for which the “median log2 fold change” value is 0.0436.

For the molecule B18, the “median log2 fold change” value worked out at 0.242. B19: the “median log2 fold change” value was -0.358. B20: the “median log2 fold change” value was -0.0822. Turning to B21, the “median log2 fold change” value is -0.0443. With B22, the “median log2 fold change” value was 0.266. In the case of B23 it was 0.086; in that of B24, 0.111; in that of B25, 0.202.

As to B26, the “median log2 fold change” value is 0.118. In the case of B27, the “median log2 fold change” value is 0.119.

In the case of B28, the “median log2 fold change” value was found to be 0.129. B29: the “median log2 fold change” value came to 0.194. In the case of B30, the “median log2 fold change” value came out at 0.141. As to B31, the “median log2 fold change” value was determined as 0.22. Regarding B32, the “median log2 fold change” value came out at 0.183.

The values are drawn from the supplement of paper PMC12632987.
